Assay results published in the supplement of paper PMC9694430.

Key:
Test in all cases: thermal shift delta Tm vs DMSO control; higher = stronger stabilization (binding)
Settings in all cases: 12.5 µM; protein concentration 2 µM
[1] = tested on: LOC_OS01G01410-cb001
Procedure, shortened: (§1)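 Rice kinase domain constructs were expressed in E. coli, purified, and tested by differential scanning fluorimetry with compound added in DMSO. Each well of a 96-well plate held 19.5 μl of 2 μM kinase in 100 mM potassium phosphate pH 7.5, 150 mM NaCl, 10% glycerol and 5 × SYPRO Orange, and fluorescence was read from 25°C to 95°C at 0.05°C/s. The melting temperature shift is the mean of triplicates, taken against protein with DMSO alone after Boltzmann fitting.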

[2] = tested on: LOC_OS01G02750-cb003
Procedure, shortened: as §1

[3] = tested on: LOC_OS01G10900-cb004
Procedure, shortened: as §1

[4] = tested on: LOC_OS01G13800-cb001
Procedure, shortened: as §1

[5] = tested on: LOC_OS01G14860-cb001
Procedure, shortened: as §1

[6] = tested on: LOC_OS01G21960-cb002
Procedure, shortened: as §1

[7] = tested on: LOC_OS01G39600-cb002
Procedure, shortened: as §1

[8] = tested on: LOC_OS01G48390-cb002
Procedure, shortened: as §1

[9] = tested on: LOC_OS01G51400-cb002
Procedure, shortened: as §1

[10] = tested on: T1, LOC_OS01G52050-cb004
T1 sequence (whole entry): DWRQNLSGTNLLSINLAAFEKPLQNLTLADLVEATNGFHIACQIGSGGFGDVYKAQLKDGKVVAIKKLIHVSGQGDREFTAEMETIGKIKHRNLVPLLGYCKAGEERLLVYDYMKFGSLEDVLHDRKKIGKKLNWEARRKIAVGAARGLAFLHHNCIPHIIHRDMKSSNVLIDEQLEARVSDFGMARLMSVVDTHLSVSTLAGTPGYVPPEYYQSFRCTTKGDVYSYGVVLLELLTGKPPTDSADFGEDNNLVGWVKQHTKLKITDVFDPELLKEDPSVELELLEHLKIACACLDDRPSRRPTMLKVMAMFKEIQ
Procedure, shortened: as §1

[11] = tested on: LOC_OS01G57100-cb003
Procedure, shortened: as §1

[12] = tested on: LOC_OS01G60330-cb001
Procedure, shortened: as §1

[13] = tested on: LOC_OS01G60700-cb002
Procedure, shortened: as §1

[14] = tested on: LOC_OS01G63280-cb003
Procedure, shortened: as §1

[15] = tested on: LOC_OS01G67340-cb003
Procedure, shortened: as §1

[16] = tested on: LOC_OS01G70970-cb002
Procedure, shortened: as §1

[17] = tested on: LOC_OS02G07810-cb001
Procedure, shortened: as §1

[18] = tested on: LOC_OS02G08530-cb003
Procedure, shortened: as §1

[19] = tested on: LOC_OS02G14120-cb001
Procedure, shortened: as §1

[20] = tested on: LOC_OS02G17970-cb001
Procedure, shortened: as §1

Compound	thermal shift delta Tm [1] [°C]	thermal shift delta Tm [2] [°C]	thermal shift delta Tm [3] [°C]	thermal shift delta Tm [4] [°C]	thermal shift delta Tm [5] [°C]	thermal shift delta Tm [6] [°C]	thermal shift delta Tm [7] [°C]	thermal shift delta Tm [8] [°C]	thermal shift delta Tm [9] [°C]	thermal shift delta Tm [10] [°C]	thermal shift delta Tm [11] [°C]	thermal shift delta Tm [12] [°C]	thermal shift delta Tm [13] [°C]	thermal shift delta Tm [14] [°C]	thermal shift delta Tm [15] [°C]	thermal shift delta Tm [16] [°C]	thermal shift delta Tm [17] [°C]	thermal shift delta Tm [18] [°C]	thermal shift delta Tm [19] [°C]	thermal shift delta Tm [20] [°C]
Cc1nc(NC(=O)N2CCC[C@H]2C(N)=O)sc1-c1ccnc(C(C)(C)C(F)(F)F)c1 [Alpelisib (BYL719)]	0.28	1.42	3.68	-0.51	-0.19	0.02	-0.17	0.54	0.42	0.12	0.37	0.43	1.65	0.27	0.12	0.36	0.62	-0.09	2.13	1.03
COc1cc2c(Nc3ccc(NC(=O)c4ccccc4)cc3)ncnc2cc1OCCCN1CCOCC1	2.69	0.98	-0.03	0.65	0.52	0.26	1.98	0.89	0.34	0.94	0.97	1.05	0.6	1.19	0.4	1.66	1.37	0.66	0.79	0.45
O=C(Nc1cccc(Nc2ncc(Br)c(NCCc3cnc[nH]3)n2)c1)N1CCCC1	5.28	2.32	0.86	0.31	4.24	3.16	7.21	4.8	1.21	11.9	1.45	12.3	0.44	0.73	2	9.39	0.15	2.7	10.6	0.3
CC(C)(CCCCCC(O)CCCCCC(C)(C)C(=O)O)C(=O)O	0.55	0.54	0.09	0.41	-0.23	0.39	-0.54	0.29	0.29	0.02	-0.51	1.18	0.87	-0.01	0.52	0.21	0.4	0.32	0.05	0.59
Cn1cc(-c2ccc3c(c2)CCN3C(=O)Cc2cccc(C(F)(F)F)c2)c2c(N)ncnc21	1.18	3.93	2.83	-0.12	0.47	0.33	0.17	0.89	-0.22	2.35	1.46	-0.42	0.15	9.43	3.52	0.54	0.74	1.06	3.86	0.57
C=C[C@@](C)(/C=C/c1ccc(O)cc1)CCC=C(C)C [Bakuchiol]	1	1.1	1.06	0.03	0.91	0.52	0.57	0.85	0.52	3.47	-0.4	0.36	0.05	0.51	-0.02	0.49	-0.84	0.6	0.29	0.27
Cc1cc(NC(=O)c2cccc(NC(=O)/C=C/CN(C)C)c2)ccc1Nc1nccc(-c2cccnc2)n1	1.77	1.69	4.22	0.46	1.25	1.6	6.45	1.99	0.73	0.75	1.86	0.94	1.77	0.92	0.69	1.62	1.46	1.8	0.95	1.45
Cc1ccc(Nc2cc(N[C@@H]3CCCC[C@@H]3N)nnc2C(N)=O)nc1C	1.14	1.56	0.34	0.15	4.3	1.71	0.06	0.5	0.36	4.19	2.34	1.23	1.25	0.77	0.39	2.01	0.12	2.54	5.04	1.48
O=C(Nc1nccs1)C(c1cc(F)ccc1O)N1Cc2ccccc2C1=O (stereo unspecified)	0.29	0.35	0.25	-0.01	0.4	0.48	-0.23	-0.1	-0.02	-0.31	0.29	1.19	0.64	-0.09	1.06	0.42	0.12	0.39	0.47	0.37
COc1cc2c(Oc3ccc4[nH]c(C)cc4c3F)ncnc2cc1OCCCN1CCCC1 [Cediranib (AZD2171)]	0.9	0.39	0.21	0.33	0.26	0.39	0.22	0.63	0.05	0.09	0.31	1.14	0.79	0.02	0.06	0.42	0.2	0.41	0.33	0.26
Nc1nccc(Oc2ccc3c(C(=O)Nc4cccc(C(F)(F)F)c4)cccc3c2)n1	0.89	1.42	0.88	1.39	3.82	1.43	0.93	1.13	0.12	1.04	1.31	1.99	0.86	7.54	0.91	0.71	0.76	0.59	1.14	1.47
CN1CCN(c2cccc(Nc3nc4c(-c5ccc(S(C)(=O)=O)cc5)cccn4n3)c2)CC1	2.06	0.63	1.02	-0.37	0.51	1.39	2.12	1.12	0.39	2.68	0.76	13.8	0.45	0.49	1.35	0.37	0.59	1.34	6.3	0.48
C=CC(=O)Nc1cccc(Sc2nc(Nc3ccc(N4CCN(C)CC4)cc3)ncc2Cl)c1	3.81	1.58	5.27	-0.1	1.89	0.88	6.99	7.06	1.43	4.22	-1.98	1.15	0.75	0.45	0.87	7.21	0.82	2.38	6.55	0.58
CN(C)Cc1cccc(N=C(c2ccccc2)c2c(O)[nH]c3cc(C(=O)N(C)C)ccc23)c1	-0.17	0.75	0.14	0.49	0.13	0.52	1.05	1.46	0.16	0.77	0.86	0.56	0.46	0.74	0.8	0.24	1.05	0.71	1.17	1.25
NC(=O)c1cnc2[nH]ccc2c1N[C@@H]1[C@@H]2CC3C[C@H]1C[C@@](O)(C3)C2	3.91	3.77	1	0.16	5.61	2.38	5.22	4.09	0.18	4.66	0.13	10.2	1.43	3.87	3.53	6.42	0.39	3	6.44	0.82
Cc1ccc(NC(=O)c2cccc(N(C)C)c2)cc1NC(=O)c1ccc(O)cc1	0.45	0.15	0.12	0.36	0.44	0.92	-0.01	0.9	0.37	0.36	2.98	1.17	1.43	0.32	-0.19	0.28	1.54	1.03	0.45	0.95
CCn1cc(-c2ccnc3[nH]c(-c4cccc(CN(C)C)c4)cc23)c(-c2ccc(NC(=O)N(C)C)cc2)n1	0.68	2.48	1.01	0.47	2.81	0.73	0.91	1.28	0.51	0.87	1.51	0.61	1.18	2.91	0.66	0.18	0.49	1.02	6.39	1.01
CCCCNc1ncc2c(-c3ccc(CN4CCN(C)CC4)cc3)cn([C@H]3CC[C@H](O)CC3)c2n1	5.57	6.91	0.53	-0.91	2.44	2.55	7.19	3.3	0.81	9.81	3.5	14.9	0.56	0.95	10.1	8.18	-0.25	5.26	12.2	-0.42
O=c1c(O)c(-c2cc(O)c(O)c(O)c2)oc2cc(O)cc(O)c12 [Myricetin]	2.93	26.2	1.94	1.96	5.72	5.56	4.45	2.72	2.08	5.01	7.25	8.95	-2.19		2.79	2.23	2.22	2.57	2.73	5.74
CC(C)(C)c1cc(/C=C(\C#N)C(N)=S)cc(C(C)(C)C)c1O [Tyrphostin AG 879]	2.99	5.43	4.19	2.01	2.28	1.97		1.74	0.42	4.16	5.01	3.04	4.7			2.23	2.55	2.78	4.98	3.25
O=C(NCc1cccc(O)c1)Nc1nc(-c2ccncc2)cs1	1	1.02	0.6	-0.25	1.72	1.09		1.48	0.4	1.09	0.7	0.56	1.38	-0.09	0.16	0.57	1.03	1.04	0.87	0.34
Cc1nc2c(-c3cnc(N)nc3)nc(N3CCOCC3)nc2n1C(C)C	0.02	0.81	0.35	0.04	-0.18	0.83	1.29	0.44	0.69		1.43	0.31	1.66	0.78	0.22		1.23	1.18	0.05	2.41
Cc1ccc(NC(=O)Nc2cc(C(F)(F)F)ccc2F)cc1Nc1ccc2c(c1)NC(=O)/C2=C\c1ccc[nH]1	0	4.91	-0.66	3.11	2.49	4.16	2.94	3.2		4.68	2.33	1.66	0.91	2.05	1.55	1.83	3.74	-2.7	0.57	1.85
CCc1ccc(/C=C2/SC(=S)NC2=O)cc1	1.69	1.03	2.03	0.53	1.38	1.74		0.63	0.67	1.47	3.2	1.11	2.87	0.27	0.34	1.39	1.4	1.74	1.62	1.54
